Active and inactive are the calls of the source. Rule for the calls: active = hit-call score of the fitted dose curve at least 0.9, where 1 is the maximum; inactive = score below 0.9.
Test: CCTE_Mundy_HCI_Cortical_Synap_Neur_Matur_NeuriteCount: CCTE's Synaptogenesis and Neurite Maturation Assay in rat cortical cells for Neurite Count, Mundy Lab (AID 2284222)
Description: CCTE_Mundy_HCI_Cortical_Synap&Neurite_Matur is a multiplexed, cell-based-readout assay that uses rat primary cortical cells with measurements taken at 288.33 hours after chemical dosing in a microplate: 96-well plate.CCTE_Mundy_HCI_Cortical_Synap_Neur_Matur_NeuriteCount is one of eight components of the CCTE_Mundy_HCI_Cortical_Synap&Neurite_Matur assay. It measures synaptogenesis and neurite maturation related to number of neurites using High Content Imaging of fluorescently labelled markers.[…] Using a type of morphology reporter, loss -of-signal activity can be used to understand developmental effects.
Cells are plated onto 96 well plates and allowed 2 hr for attachment to the substrate. At days in vitro (DIV) 5, Cytosine Arabinoside (AraC) is added to arrest glial cell growth. Chemicals are dosed and a media change is performed at DIV 7 of differentiation and is continued through DIV 12 when the experiment is terminated. Cells are fixed with […] and Hoechst Dye. Cells are stained using Millipore Mouse anti-MAP2MAB3418 (1:800) and Millipore Rabbit anti-Synaptophysinsc-1750 (1:250) primary antibodies and Alexa Fluor-488 goat anti-mouse and AlexaFluor-546 goat anti-rabbit secondary antibodies to label neuronal cell nuclei, synapses and neurites. A Cellomics ArrayScan VTi HCS Reader is used for automated image acquisition and analysis of neurite outgrowth.

| Compound | AC50 | outcome |
| --- | --- | --- |
| C=C(C)CN(CC)c1c([N+](=O)[O-])cc(C(F)(F)F)cc1[N+](=O)[O-] | 7.75 µM (active) | – |
| N#CN=C1SCCN1Cc1ccc(Cl)nc1 | – | inactive |
| COP(=S)(OC)SCn1nnc2ccccc2c1=O | – | inactive |
| O=C(Nc1ccccc1-c1ccc(Cl)cc1)c1cccnc1Cl | – | inactive |
| CNC(=O)Oc1cccc2ccccc12 | – | inactive |
| COC(=O)N(C(=O)N1CO[C@@]2(C(=O)OC)Cc3cc(Cl)ccc3C2=N1)c1ccc(OC(F)(F)F)cc1 | – | inactive |
| CCNC(=O)NC(=O)C(C#N)=NOC | – | inactive |
| Cc1c(COC(=O)[C@@H]2[C@H](/C=C(\Cl)C(F)(F)F)C2(C)C)cccc1-c1ccccc1 | 5.03 µM (active) | – |
| CC(C)(C)C(=O)C(Oc1ccc(Cl)cc1)n1cncn1 (stereo not drawn) | 12.8 µM (active) | – |
| CS(=O)(=O)c1ccc(C(=O)C2C(=O)CCCC2=O)c([N+](=O)[O-])c1 | – | inactive |
| COP(=O)(OC)O/C(C)=C/C(=O)N(C)C | – | inactive |
| CS(=O)(=O)c1cc(C(F)(F)F)ccc1C(=O)c1cnoc1C1CC1 | – | inactive |
| CC1(C)C(C=C(Cl)Cl)C1C(=O)OC(C#N)c1cccc(Oc2ccccc2)c1 (stereo not drawn) | – | inactive |
| CN/C(=N\[N+](=O)[O-])NCc1cnc(Cl)s1 | – | inactive |
| CCN(CC)c1nc(C)cc(OP(=S)(OC)OC)n1 | – | inactive |
| CCSC(=O)N1CCCCCC1 | – | inactive |
| CCOP(=O)(OCC)Oc1nc(Cl)c(Cl)cc1Cl | – | inactive |
| CO/N=C(/C1=NOCCO1)c1ccccc1Oc1ncnc(Oc2ccccc2Cl)c1F | 3.45 µM (active) | – |
